The source of these data is PubChem BioAssay (EPA / NIEHS).

Assay [1] in a line: ATG_PXRE_CIS: Attagene CIS-FACTORIAL HepG2 Assay for human Pregnane X Receptor Element (PXRE) (AID 2282957). The settings on record: HepG2 Attagene CIS-FACTORIAL PXRE reporter, mRNA; actives raise or lower the signal. The procedure, abridged:
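Transiently transfected HepG2 cells were dosed and incubated for 24 h. RNA was then isolated, DNase-treated, reverse-transcribed and reporter sequences amplified. Labeled, HpaI-digested fragments were quantified by capillary electrophoresis against DMSO.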

Assay [2] in a line: ATG_PPRE_CIS: Attagene CIS-FACTORIAL HepG2 Assay for human Peroxisome Proliferator-activated Response Element (PPRE) (AID 2282958). To be noted: HepG2 PPRE cis-element reporter, Attagene transcription factor profiling; actives raise or lower the signal. A digest of the protocol:
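Read-out: fluorescent reporter mRNA fragments resolved by capillary electrophoresis after RT-PCR. HepG2 cells carried transiently transfected PPRE-driven cis reporter constructs and were dosed for 24 h; gain or loss of signal fitted relative to DMSO.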

Assay [3] in a line: ATG_Sox_CIS: Attagene CIS-FACTORIAL HepG2 Assay for human SRY-box transcription factor (SOX) (AID 2282960). The settings on record: HepG2 Attagene cis-factorial SOX reporter, mRNA; actives raise or lower the signal. A digest of the protocol: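 Read-out: fluorescent RT-PCR products of SOX1-linked reporter transcripts resolved by capillary electrophoresis, fitted bidirectionally against DMSO. Transiently transfected HepG2 cells, 24 h after chemical exposure, endogenous transcription factor activity.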

In assay [4] the target is Transcription factor Sp1 (Homo sapiens) (UniProt P08047). In words: ATG_Sp1_CIS: Attagene CIS-FACTORIAL HepG2 Assay for human Specificity Protein 1 (Sp1) (AID 2282961). The settings on record: HepG2 Sp1 cis-reporter transcription, actives raise or lower the signal. The procedure, abridged:
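Read-out: fluorescence of 6-FAM-labeled, HpaI-digested RT-PCR products separated by capillary electrophoresis. HepG2 cells carried transfected cis-element reporter units and were exposed to chemicals for 24 h; gain or loss of signal fitted relative to DMSO.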

Assay [5] in a line: ATG_SREBP_CIS: Attagene CIS-FACTORIAL HepG2 Assay for human Sterol Regulatory Element Binding (SREBP) (AID 2282962). The settings on record: HepG2 Attagene cis-factorial SREBP reporter, mRNA; actives raise or lower the signal. A digest of the protocol:
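HepG2 cells transiently transfected with multiplexed cis-element reporter units report endogenous transcription factor activity. After 24 h of chemical exposure, reporter mRNA was quantified by RT-PCR, 6-FAM labelling, HpaI digestion and capillary electrophoresis; bidirectional fits used DMSO as baseline.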

The target in assay [6] is Signal transducer and activator of transcription 3 (Homo sapiens) (UniProt P40763). Description: ATG_STAT3_CIS: Attagene CIS-FACTORIAL HepG2 Assay for human Signal Transducer and Activator of Transcription 3 (STAT3) (AID 2282963). To be noted: HepG2, Attagene cis-factorial STAT3 reporter transcription; actives raise or lower the signal. The procedure, abridged:
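Endogenous STAT3-responsive cis-element activity was read in transiently transfected HepG2 cells after 24 h treatment. Reporter transcripts were quantified via RT-PCR and capillary electrophoresis, with DMSO as negative control and bidirectional curve fitting.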

Assay [7] in a line: ATG_TA_CIS: Attagene CIS-FACTORIAL HepG2 Assay for human TA Basal Promoter (AID 2282964). The settings on record: HepG2 Attagene CIS-factorial TA basal promoter reporter; actives raise or lower the signal. A digest of the protocol: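 Fluorescence from labelled RT-PCR reporter fragments, separated by capillary electrophoresis, gives the signal. Cells: HepG2 transiently carrying multiple reporter units, 24 h chemical dosing. Gain or loss relative to DMSO.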

The nature of assay [8]: ATG_TCF_b_cat_CIS: Attagene CIS-FACTORIAL HepG2 Assay for human T-Cell-Factor with beta-catenin (TCF/b-cat) (AID 2282965). To be noted: HepG2 TCF/beta-catenin cis-reporter transcription, actives raise or lower the signal. A digest of the protocol:
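Endogenous TCF/LEF activity read as reporter transcript level via RT-PCR and capillary electrophoresis fluorescence in transfected HepG2, 24 h exposure; gain or loss of signal fitted against DMSO controls.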

The nature of assay [9]: ATG_TAL_CIS: Attagene CIS-FACTORIAL HepG2 Assay for human TAL Basal Promoter (AID 2282966).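 Further: background control endpoint measuring basal TAL promoter reporter mRNA not a specific factor.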 To be noted: HepG2 Attagene cis-factorial TAL promoter reporter; actives raise or lower the signal. A digest of the protocol:
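Readout: reporter mRNA, fluorescence by CE. System: HepG2, transient multi-reporter transfection, endogenous TF activity. Exposure: 24 h. Analysis: bidirectional, DMSO-normalized; background control.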

A short description of assay [10]: ATG_RORE_CIS: Attagene CIS-FACTORIAL HepG2 Assay for human RAR-related Orphan Receptor Element (RORE) (AID 2282959). To be noted: HepG2 Attagene cis-factorial RORE reporter, mRNA; actives raise or lower the signal. A digest of the protocol: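 Readout: fluorescent reporter mRNA by RT-PCR plus capillary electrophoresis, 24 h after dosing transfected HepG2 cells. Endogenous transcription factor activity on a cis promoter element is measured. Gain or loss of signal fitted against DMSO.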

Calls of active or inactive are those of the source. How the source made its calls: active means hit-call score of the fitted dose curve at least 0.9, where 1 is the maximum; inactive means score below 0.9.

Sequence of Signal transducer and activator of transcription 3 (Homo sapiens) (P40763 whole entry, looked up): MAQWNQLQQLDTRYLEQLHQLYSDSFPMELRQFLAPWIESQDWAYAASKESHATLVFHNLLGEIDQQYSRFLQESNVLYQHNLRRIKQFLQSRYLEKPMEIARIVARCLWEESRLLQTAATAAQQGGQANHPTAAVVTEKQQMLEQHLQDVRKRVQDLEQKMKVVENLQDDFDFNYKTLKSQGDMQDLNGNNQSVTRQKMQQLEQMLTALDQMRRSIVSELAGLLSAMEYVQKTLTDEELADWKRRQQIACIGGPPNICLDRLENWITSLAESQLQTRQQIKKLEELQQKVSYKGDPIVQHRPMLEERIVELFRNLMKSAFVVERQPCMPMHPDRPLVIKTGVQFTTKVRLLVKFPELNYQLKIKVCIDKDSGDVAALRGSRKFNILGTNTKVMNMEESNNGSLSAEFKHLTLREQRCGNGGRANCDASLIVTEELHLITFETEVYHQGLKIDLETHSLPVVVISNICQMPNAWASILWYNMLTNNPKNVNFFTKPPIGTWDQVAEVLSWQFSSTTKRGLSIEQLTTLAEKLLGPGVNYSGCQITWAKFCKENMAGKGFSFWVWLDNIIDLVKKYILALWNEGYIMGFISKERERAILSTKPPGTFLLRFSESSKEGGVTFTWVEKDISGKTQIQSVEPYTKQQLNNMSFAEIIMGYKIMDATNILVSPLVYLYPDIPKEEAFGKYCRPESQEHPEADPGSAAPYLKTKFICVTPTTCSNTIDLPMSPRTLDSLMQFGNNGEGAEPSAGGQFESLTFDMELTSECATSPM
Sequence of Transcription factor Sp1 (Homo sapiens) (P08047 whole entry, looked up): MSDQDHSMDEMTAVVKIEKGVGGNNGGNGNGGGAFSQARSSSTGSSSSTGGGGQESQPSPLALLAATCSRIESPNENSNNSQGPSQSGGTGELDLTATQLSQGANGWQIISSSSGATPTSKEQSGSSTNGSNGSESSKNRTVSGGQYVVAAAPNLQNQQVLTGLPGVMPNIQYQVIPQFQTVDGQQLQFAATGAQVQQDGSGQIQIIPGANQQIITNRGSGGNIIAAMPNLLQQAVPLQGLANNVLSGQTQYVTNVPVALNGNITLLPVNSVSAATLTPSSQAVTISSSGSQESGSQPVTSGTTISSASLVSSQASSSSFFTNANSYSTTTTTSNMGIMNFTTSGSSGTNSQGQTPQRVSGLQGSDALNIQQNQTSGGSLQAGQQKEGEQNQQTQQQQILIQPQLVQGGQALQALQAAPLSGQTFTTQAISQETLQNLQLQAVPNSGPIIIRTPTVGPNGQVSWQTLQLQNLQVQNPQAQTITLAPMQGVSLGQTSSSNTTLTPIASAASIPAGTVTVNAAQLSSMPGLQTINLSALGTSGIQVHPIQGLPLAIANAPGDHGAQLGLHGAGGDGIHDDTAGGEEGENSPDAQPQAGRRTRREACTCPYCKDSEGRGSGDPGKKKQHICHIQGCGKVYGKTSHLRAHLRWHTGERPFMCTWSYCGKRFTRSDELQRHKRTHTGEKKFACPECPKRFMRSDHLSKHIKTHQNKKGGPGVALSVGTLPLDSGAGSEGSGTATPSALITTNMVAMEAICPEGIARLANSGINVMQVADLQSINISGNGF

Take `CCCCOP(=O)(CCCC)OCCCC`: in [1], the AC50 is 6970 nM (active). In addition, the outcome in assay [2], in [3], in assay [4], in assay [5], in [6] and in [7] was inactive. Moreover, the call in assay [8] and in [9] was inactive.

For `CCOP(=O)(OCC)OC(=CCl)c1ccc(Cl)cc1Cl`, the concentration at half-maximal activity (AC50) in [1] was 754 nM (active). Also, the result in [2], in assay [10], in [4], in [5], in [6] and in assay [7] was inactive. Also, the outcome in assay [8] and in [9] was inactive.

As for `NC(=O)c1ccc(N)nc1`, the result in assay [1], in assay [2], in assay [10], in assay [4], in assay [5] and in assay [6] was inactive. Also, the call in assay [7], in [8] and in assay [9] was inactive.

Consider `O=[N+]([O-])c1cccc2ccccc12`, for which, in assay [1], the AC50 was 27600 nM (active). The molecule was called inactive in assay [2], in [10], in [5], in [6], in assay [7] and in assay [8]. Moreover, the result in assay [9] was inactive.

As to `C=C(C)C(=O)OCCCCOC(=O)C(=C)C`, the outcome in [1], in assay [2], in assay [3], in assay [4], in assay [5] and in assay [6] was inactive. In addition, the call in assay [7], in assay [8] and in assay [9] was inactive.

Turning to `CN(N=O)c1ccc([N+](=O)[O-])cc1`, the AC50 in assay [1] is 18600 nM (active). Besides, the call in [2], in assay [3], in [4], in assay [5], in assay [6] and in [7] was inactive. In addition, in assay [8], the molecule was called inactive.

For `CCC[CH2][Sn]([Cl])([Cl])[CH2]CCC`, the AC50 was 865 nM (active) in [1]; 62.5 nM (active) in assay [2]; 1610 nM (active) in [3]; 966 nM (active) in assay [4]; 811 nM (active) in assay [5]; 1820 nM (active) in assay [8]. In addition, the molecule was classed as inactive in assay [6], in [7] and in assay [9].

Take `C#CCO`: the call in [1], in assay [2], in assay [10], in assay [4], in [5] and in [6] was inactive. Also, the call in assay [7], in [8] and in assay [9] was inactive.

As to `CCCSP(=S)(OCC)Oc1ccc(Cl)cc1Cl` (configuration not stated), the AC50 in [1] is 2720 nM (active). Moreover, the molecule was classed as inactive in [2], in assay [3], in [4], in assay [5], in assay [6] and in [7]. Moreover, the molecule was called inactive in assay [8] and in [9].

As to `Nc1c(Oc2ccccc2)cc(O)c2c1C(=O)c1ccccc1C2=O`, the AC50 in [1] was 4420 nM (active). Further, the molecule was called inactive in assay [2], in assay [10], in assay [5], in assay [6], in assay [7] and in assay [8]. Besides, in assay [9], the result was inactive.

For `Cc1ccc(OP(=O)(Oc2ccc(C)cc2C)Oc2ccc(C)cc2C)c(C)c1`, the AC50 in assay [1] is 181 nM (active); in [4], 26200 nM (active). Further, the molecule was classed as inactive in [2], in assay [10], in [5], in assay [6], in assay [7] and in [8]. Also, the call in assay [9] was inactive.

As for `Oc1cc(Cl)c(Cl)cc1Cl`, the AC50 was 25800 nM (active) in assay [1], 46200 nM (active) in [10], 58200 nM (active) in assay [4] and 136000 nM (active) in assay [5]. The call in assay [3], in assay [6], in assay [7], in [8] and in assay [9] was inactive.

`CCCSP(=S)(OCC)Oc1ccc(SC)cc1` (configuration not stated): the AC50 in [1] is 2920 nM (active). Further, the molecule was called inactive in assay [2], in assay [3], in assay [5], in [6], in [7] and in assay [8].

As to `O=[N+]([O-])c1ccc(Cl)c([N+](=O)[O-])c1`, the molecule was called inactive in [1], in assay [2], in assay [4], in assay [5], in assay [7] and in [8]. Also, the call in assay [9] was inactive. For the same molecule, the AC50 in assay [6] was 5930 nM (active).

With `[F][Sn]([c]1ccccc1)([c]1ccccc1)[c]1ccccc1`, the AC50 was 466 nM (active) in [1]; 31.9 nM (active) in [10]; 328 nM (active) in assay [3]; 303 nM (active) in [4]; 597 nM (active) in assay [6]; 580 nM (active) in assay [7]. The outcome in assay [5], in assay [8] and in assay [9] was inactive.

For the molecule `CC(c1ccc(O)cc1)c1ccc(O)cc1`, the AC50 in assay [1] was 27600 nM (active). Besides, the outcome in assay [10], in [3], in [4], in [5], in assay [6] and in assay [7] was inactive. The molecule was classed as inactive in assay [8].

With `O=C(O)CC(O)(CC(=O)O)C(=O)O`, the molecule was called inactive in [1], in assay [2], in assay [3], in assay [4], in assay [5] and in assay [6]. Also, the outcome in [7], in [8] and in assay [9] was inactive.

Regarding `CC(C)=CC1C(C(=O)OCc2cccc(Oc3ccccc3)c2)C1(C)C` (configuration not stated), in [1], the AC50 is 3430 nM (active). Further, the result in [10], in assay [3], in assay [4], in [5], in [6] and in assay [7] was inactive. The result in assay [8] and in assay [9] was inactive.

Consider `COc1nn(C(=O)NS(=O)(=O)c2ccccc2OC(F)(F)F)c(=O)n1C`, for which the molecule was called inactive in [1], in assay [2], in assay [3], in [4], in assay [5] and in assay [6]. The molecule was classed as inactive in [7], in [8] and in assay [9].

For `O=C(Cc1ccccc1)OCCc1ccccc1`, the molecule was called inactive in [1], in assay [2], in [3], in assay [5], in [6] and in assay [7]. The outcome in assay [8] and in assay [9] was inactive.

Take `C1CN2CCN1CC2`: the molecule was called inactive in assay [1], in assay [10], in assay [3], in [4], in [5] and in [6]. The result in assay [7], in assay [8] and in [9] was inactive.

Turning to `CCOP(=S)(OCC)Oc1ccc(Cl)cc1Cl`, in [1], the AC50 was 3820 nM (active). Also, the call in assay [2], in assay [3], in assay [4], in assay [6], in [7] and in assay [8] was inactive. In addition, the call in [9] was inactive.

In the case of `Cc1cc(-c2cc(C)c(N)c(C)c2)cc(C)c1N`, the AC50 in assay [1] is 26500 nM (active). In addition, the molecule was called inactive in assay [2], in assay [3], in assay [5], in [6], in assay [7] and in assay [8].

For `C1CCC(C2CCCCC2)CC1`, the result in [1], in [2], in assay [3], in assay [5], in [6] and in assay [7] was inactive. Besides, in assay [8], the outcome was inactive.

For the molecule `BrCCCCBr`, the call in [1], in assay [10], in [3], in assay [4], in [5] and in assay [6] was inactive. The molecule was called inactive in assay [7], in assay [8] and in assay [9].

By AC50 is commonly meant the concentration at which the activity in the assay is half-maximal.
